Rows were chosen to be rich in hits. Some 6.9% of all compounds tested hit in one or more screens of this group.
S-ASM inh – Inhibitors of Secretory Acid Sphingomyelinase (S-ASM): qHTS; Sphingomyelin phosphodiesterase (Homo sapiens), P17405; placental ASM, HMU-PC fluorogenic substrate, 60 min; Potency, µM (top dose mostly 57.5 µM), without a hit: at the top dose activity change, negative = inhibition, actives largely listed as inhibitors; 340,000 compounds, 0.006% hits; note: potency is the fitted concentration of half-maximal effect
Target sequence (P17405 47-631 limits assumed): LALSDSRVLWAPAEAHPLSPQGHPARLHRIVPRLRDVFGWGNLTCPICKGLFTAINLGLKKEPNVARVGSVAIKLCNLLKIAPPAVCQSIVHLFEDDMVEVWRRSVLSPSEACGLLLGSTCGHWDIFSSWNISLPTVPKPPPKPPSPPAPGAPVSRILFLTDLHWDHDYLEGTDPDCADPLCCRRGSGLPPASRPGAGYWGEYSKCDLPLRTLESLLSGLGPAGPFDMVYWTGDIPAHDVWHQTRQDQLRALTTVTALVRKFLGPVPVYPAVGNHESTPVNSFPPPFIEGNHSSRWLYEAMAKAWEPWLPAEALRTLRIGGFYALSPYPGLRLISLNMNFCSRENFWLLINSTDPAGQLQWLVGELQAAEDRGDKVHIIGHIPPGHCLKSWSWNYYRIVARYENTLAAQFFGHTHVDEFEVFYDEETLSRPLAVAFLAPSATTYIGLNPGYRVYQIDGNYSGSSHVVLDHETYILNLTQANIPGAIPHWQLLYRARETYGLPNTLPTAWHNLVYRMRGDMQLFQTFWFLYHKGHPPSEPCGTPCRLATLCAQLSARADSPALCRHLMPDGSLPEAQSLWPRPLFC
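qHTS format. ASM enzyme prepared from human placenta hydrolyses the fluorogenic substrate HMU-PC0 (9 uM final) over 60 min at 37 °C after a 10 min compound preincubation.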
MCF10A rereplic – A quantitative high throughput screen for small molecules that induce DNA re-replication in MCF 10a normal breast cells | MCF 10A DNA re-replication, Hoechst nuclear intensity, 48 h | Potency, µM (doses to about 46.1 µM), for the others: top-dose activity, positive = re-replication, usual class: activators | 350,000 compounds, 2.9% hits; note: potency is the fitted concentration of half-maximal effect; % of control where 0% means no effect; nearly all actives have a fitted effect of over 50% in size
Giardia kill – Small Molecules that selectively kill Giardia lamblia: qHTS | Giardia lamblia trophozoite viability | activity change, % at 7.66 µM, hits read low | 340,000 compounds, 0.15% hits | AID 540267, 2011; in the data active = activity change below about -80%; inconclusive = between about -30% and that limit;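 note: parasites exposed to compound for two days anaerobically before the ATP read; % is set by controls: 0 for no effect and ±100 for the full control effect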
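Each well holds 100 Giardia trophozoites and compound. After two days (48 hrs) at 37 deg C in anaerobic conditions, ATP is quantified by luminescence.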
KB-V1 cytotox – qHTS assay for MDR1-selective chemotherapeutics: Primary screen using the drug-selected MDR subline cells KB-V1. KB-V1 MDR cells viability, CellTiter-Glo, 72 h. Potency, µM (highest dose often 46.1 µM), most hits filed as cytotoxic. 400,000 compounds, 3.4% hits. AID 1347076, 2019; note: potency is the fitted concentration of half-maximal effect; % is set by controls: 0 for no effect and ±100 for the full control effect; nearly all actives have a fitted effect of over 60% in size
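Cytotoxicity toward P-gp-expressing KB-V1 cells was determined as loss of CellTiter-Glo luminescence after 72 h at 37 degrees C. Compounds were tested in quantitative HTS format across a concentration range, with curves fitted to normalized data.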
SW480 rerep – A quantitative high throughput screen for small molecules that induce DNA re-replication in SW480 colon adenocarcinoma cells; SW480 DNA re-replication, Hoechst DNA content imaging, 48 h; Potency, µM (top dose mostly 46.1 µM), inactives show top-dose re-replication activation, hits mostly activators; 340,000 compounds, 1.8% hits; note: potency is the fitted concentration of half-maximal effect; % of control where 0% means no effect; nearly all actives have a fitted effect of over 55% in size
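Hoechst fluorescence of nuclei (405 nm excitation, 500-530 nm emission) measured by plate-scanning imager after 48 hr compound exposure at 37 C; re-replication scored as increased number of nuclei with elevated intensity.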
KB-3-1 tox – qHTS assay for MDR1-selective chemotherapeutics: Primary screen using the parental adenocarcinoma cell KB-3-1. KB-3-1 viability, CellTiter-Glo ATP luminescence, 72 h. AID 1347075, 2019. 400,000 compounds, 1.4% hits. Potency, µM (top dose mostly 46.1 µM), most hits filed as cytotoxic; note: potency is the fitted concentration of half-maximal effect; % is set by controls: 0 for no effect and ±100 for the full control effect; nearly all actives have a fitted effect of over 60% in size
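Viability of parental KB-3-1 cells, measured by CellTiter-Glo luminescence, followed a 72 h incubation at 37 °C with pinned compounds in phenol-red-free DMEM containing 10% FBS.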
* marks the source's active call; other numbers are inactive results; i = inactive; ? = inconclusive; . = not tested or not shown; [ ] = remark or other dose. Unless noted, calls come from the whole dose curve; as a rule, active = well fitted curve in the direction sought with a large enough effect; inconclusive = small, poorly fitted or top-dose-only effect, or another doubt; inactive = no such curve, though single readings can be large; an effect the other way counts as inactive or inconclusive.

SMILES | S-ASM inh | MCF10A rereplic | Giardia kill | KB-V1 cytotox | SW480 rerep | KB-3-1 tox
CSc1nnc(C)c(/C=C/Nc2ccc(F)cc2F)n1 | -3% | 18µM* | -9 | ? | 20% | i
COc1ccc(Oc2ccc(/C=C/C(=O)c3ccc(O)cc3)cc2[N+](=O)[O-])cc1 | -29% | 2.9µM* | -7 | ? | 7.3µM* | i
COc1ccc(CCNC(=O)CSc2nc3ccccc3nc2Cc2ccc(Cl)cc2)cc1OC | . | . | . | i | . | i
COc1cc2c(cc1OC)C(c1ccc(-c3cc(Cl)ccc3Cl)o1)=NCC2 | 226% | ? | -1 | 5.2µM* | 16µM* | ?
O=C(O)CCCC(=O)N1CC(=O)Nc2ccccc21 | 4% | -5% | 19 | i | -8% | i
CCc1ccccc1N(C(=O)c1cccs1)C1C=CS(=O)(=O)C1 (centres undefined) | 1% | 2.6µM* | 7 | i | ? | i
Cc1ccc(C2=C(O)c3ccccc3C(=O)C2=O)cc1 | 3% | -3% | -1 | i | 0% | i
C=Cc1ccc(Cn2c(C(=O)O)c(CNCc3ccc(F)cc3)c3ccc(C)cc32)cc1 | . | . | . | i | . | 7.3µM*
Cc1ccc(NC(=O)CN2C(=O)C(C)Oc3ccccc32)nc1 (centres undefined) | 4% | 2% | 0 | 15µM* | -4% | i
O=C(COc1ccc(Br)cc1Cl)NC1CCCCC1 | 0% | 1% | 2 | 18µM* | -1% | ?
Cc1ccc(N(C(C)C(=O)Nc2cc(Cl)ccc2Oc2ccccc2)S(C)(=O)=O)cc1 (centres undefined) | -1% | 0% | 18 | ? | 8.2µM* | i
CCN1CCN(c2ccc(S(=O)(=O)N3CCCCC3)cc2NC(=O)c2ccc([N+](=O)[O-])o2)CC1 | 0% | ? | ? | ? | 7.3µM* | ?
C=CCN1C(=O)c2ccccc2NC1c1ccc(Br)s1 (centres undefined) | 3% | 6% | -20 | ? | 5% | i
OC(CN1CCN(c2ccccc2Cl)CC1)c1ccccc1 (centres undefined) | 5% | ? | -3 | i | 23µM* | ?
CCn1c2ccccc2c2nc3ccccc3nc21 | -1% | 13µM* | -10 | i | 14% | i
Nc1nc(=S)c2[nH]cnc2[nH]1 | 1% | ? | -5 | 0.73µM* | 19% | 1µM*
O=C(NCCN1CCOCC1)c1ccc2c(c1)N(Cc1c(F)cccc1Cl)C(=O)c1ccccc1S2 | 1% | ? | 20 | i | 5.8µM* | i
COC(=O)c1ccc(COc2ccc3c(c2)CCC3)o1 | 1% | 2% | 14 | i | ? | i
CCc1ccc(NC(=O)CSc2nc(C)c(C(=O)Nc3ccccc3)c(-c3ccc(OC)c(OC)c3)c2C#N)cc1 | . | . | . | i | . | i
COc1cccc(C(=O)Nc2ccccc2-c2nnc(-c3ccc(C(C)(C)C)cc3)o2)c1 | . | . | . | ? | . | i
CCCCCCc1cc2cc(-c3nnc(-c4ccccc4O)o3)c(=O)oc2cc1O | 34% | 0.73µM* | -16 | 13µM* | 2.3µM* | ?
CCCCOc1ccc(-c2cc(C(=O)NNC(=S)NCC)c3ccccc3n2)cc1 | 33% | 41% | ? | 6.5µM* | 4% | 7.3µM*
C=C(C)CNC(=S)NNC(=O)CCn1c2ccccc2c2ccccc21 | -5% | ? | 2 | 18µM* | ? | ?
C=CCOc1ccccc1CNc1ccccc1C | 1% | ? | 17 | i | 8.2µM* | i
Cc1ccc2nc(-c3ccc(-c4cccc(Cl)c4)cc3)c(NCc3ccccc3)n2c1 | 241% | ? | 1 | i | 0.33µM* | i
SMILES | S-ASM inh | MCF10A rereplic | Giardia kill | KB-V1 cytotox | SW480 rerep | KB-3-1 tox
COCCNc1nc(NCc2ccc(C)cc2C)c2sccc2n1 | . | . | . | i | . | i
COc1ccccc1N1CCN(C(=O)CSc2ncnc3scc(-c4ccccc4)c23)CC1 | -3% | 7% | -4 | ? | 1% | ?
CC(=O)c1cccc(N(CC(=O)Nc2ccc(S(=O)(=O)N3CCOCC3)cc2)S(C)(=O)=O)c1 | -1% | -2% | -11 | i | -14% | i
CCCOc1ccc(C(=O)NCC2OCCc3ccccc32)cc1 (centres undefined) | . | . | . | ? | . | i
CCOc1cc2c3c(c1)C(C)=CC(C)(C)N3C(=O)C2=O | -3% | ? | 7 | ? | ? | 21µM*
CC(C)CN(C[C@@H](OP(=O)(O)O)[C@H](Cc1ccccc1)NC(=O)O[C@@H]1CCOC1)S(=O)(=O)c1ccc(N)cc1 | . | 1% | . | . | 11% | .
COc1ccc(OC)c(/C=N/NC(=O)c2[nH]nc3c2CCc2ccccc2-3)c1 | 251% | 23µM* | -1 | i | ? | i
O=C1CC2c3ccccc3C1C1C(=O)N(CCc3ccccc3)C(=O)C21 (centres undefined) | -3% | 11% | 5 | i | -14% | i
COc1ccc(Cl)cc1NC(=O)CSc1nc(=O)n(Cc2ccco2)c2c1CCC2 | . | . | . | i | . | i
CN(c1cccc(NC(=O)CN(c2cccc(Cl)c2)S(=O)(=O)c2ccc(Cl)cc2)c1)S(C)(=O)=O | -2% | 17% | 10 | 18µM* | . | ?
COCC(C)NC(C(=O)Nc1ccc(Cl)c([N+](=O)[O-])c1)c1ccccc1 (centres undefined) | 1% | -3% | 21 | 16µM* | -24% | i
C=CCN1C(=O)c2ccccc2Sc2ccc(C(=O)N3CCN(C)CC3)cc21 | 3% | -2% | 17 | 9.2µM* | -4% | i
O=C(Nc1nc2cc3c(cc2s1)OCCO3)C1=COCCO1 | 1% | 1% | -86* | i | -4% | i
CC(C)(C)NS(=O)(=O)c1ccc(N2C(=O)c3ccccc3C2=O)cc1 | 3% | 0% | -27 | i | -21% | i
CC1CCCC(C)N1C(=O)CSc1nnc(COc2cccc3cccnc23)o1 (centres undefined) | 1% | ? | ? | ? | 4.1µM* | i
COC(=O)CNC(c1ccccc1)c1cc(Br)ccc1NC(=O)CCN1CCOCC1 (centres undefined) | 0% | 18µM* | 4 | ? | ? | i
COC(=O)c1cc(=O)n(Cc2ccc(F)cc2)c(=Nc2ccccc2)s1 | -13% | ? | -8 | ? | -8% | i
O=C(OCC(=O)N1CCOCC1)c1ccc2[nH]c3c(c2c1)CCCC3 | 0% | -3% | 17 | i | ? | ?
Cc1ccc(C)c(-c2cc(C(=O)NCc3cccs3)c3ccccc3n2)c1 | -10% | ? | 3 | 12µM* | ? | i

Compound activity deposited in PubChem by National Center for Advancing Translational Sciences (NCATS).
